Results on 12 compounds are retold here after PubChem BioAssay (NCI).

Holding throughout (assay): NCI-60 one-dose screen, 48 h (100 = growth as untreated, 0 = no growth, -100 = all killed)
Conditions in all cases: 10 µM unless noted

Test [1] relates to SR leukemia.
In test [2] the test system is RPMI-8226 leukemia.
Test [3] has as its system OVCAR-8 ovarian.
Test [4] concerns OVCAR-5 ovarian.
In test [5] the test system is OVCAR-4 ovarian.
Test [6] has as its system SK-OV-3 ovarian.
Test [7] relates to IGROV1 ovarian.
In test [8] the test system is OVCAR-3 ovarian.
In test [9] the test system is HS 578T breast.
For test [10], the system named is NCI/ADR-RES ovarian.

The panel holds about 83,000 compounds, 20% with a hit somewhere; the sample as a whole holds those more often.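 A percent growth of 40 corresponds to 60% growth inhibition; 0 means no net growth; -100 means all cells died. Active threshold: below 10.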 Values without a mark were called inactive. Activity calls are given as the source filed them.

As for `O=C1c2cccnc2C(=O)c2c1c(C(=O)NCCCN1CCCCC1)c1ccccn21`, the growth in [1] is -15.3% (active); in [2], -10.9% (active); in [3] it was -13.3% (active); in [4] it was -0.385% (active); in test [5], -88% (active); in test [6], -15.7% (active). The growth in [7] is -43.4% (active); in test [8] it was -34.8% (active); in test [9], 36.3%; in test [10] it was -15.5% (active).

`Cn1cc(-c2nc(-c3c[nH]c4ccncc34)cs2)c2ccccc21`: the growth in test [1] was -9.5% (active); in test [2], -29% (active); in test [3] it was 49.4%; in test [4], 71.8%; in [5], 52.1%; in test [6], 77.3%. The growth in test [7] is 67.3%; in [8], 85.8%; in [9] it was 90.1%; in [10], 86.4%.

With `CCOC(=O)c1cc2c(=O)oc3ccccc3c2oc1=O`, the growth in [1] is -26% (active); in [2] it was 84.7%; in test [3], 102%; in test [4] it was 100%; in test [5] it was 96.4%; in test [6] it was 102%. In addition, the growth is 103% in [7], 112% in test [8], 100% in [9] and 112% in [10].

Take `N#C/C(=C\c1ccc2ccccc2c1)c1cc2ccccc2[nH]1`: the growth in test [1] was 23.5%; in test [2] it was 32.4%; in test [3], 46.5%; in test [4], 61.2%; in test [5], 88.3%; in test [6] it was 64%. Moreover, the growth was 48.1% in [7], 7.91% (active) in [8], 25.8% in test [9] and 12.4% in [10].

As for `O=Nc1c(-c2c(O)[nH]c3ncccc23)[nH]c2ccccc12`, the growth is 32.8% in test [1]; 69.5% in test [2]; 79.6% in [3]; 67.7% in [4]; 66.7% in [5]; 6.5% (active) in test [6]. Moreover, the growth is -25.3% (active) in test [7], 69.3% in [8], -9.72% (active) in test [9] and 71.8% in test [10].

As to `N#CC1=C(c2ccc(Cl)cc2)Nc2c(c(-c3ccc(Cl)cc3)nn2-c2ccccc2)C12C(=O)Nc1ccc(Cl)cc12` (stereo not given), the growth in test [1] is 14.1%; in [2], 27.9%; in test [3], 49.2%; in [4] it was 71.6%; in [5], 41.8%; in [6], 86.5%. Moreover, the growth is 36.7% in test [7], 55.3% in test [8], 57.1% in [9] and 52.8% in test [10].

Turning to `Cc1cccc(N2CCN(CC(O)COc3ccc(Cl)cc3)CC2)c1` (stereo not given), the growth was 79.7% in test [1]; 77.6% in test [2]; 98.8% in [3]; 116% in [4]; 115% in [5]; -100% (active) in [6]. In addition, the growth in [7] was 92.7%; in [8] it was 111%; in [9], 115%; in test [10], 105%.

On to `S=C1CCSC(=S)N1CCCN1C(=S)CCSC1=S`, for which the growth in [1] was 21%; in test [2] it was 3.38% (active); in test [3] it was 55.3%; in test [4] it was 82.8%; in test [5], 83.7%; in test [6] it was 112%. Also, the growth was 85.8% in test [7], 34.1% in test [8], 83.2% in test [9] and 80.7% in test [10].

Take `CCCC(=O)NC(c1ccc2c(c1)OCO2)c1ccc2cccnc2c1O` (stereo not given): the growth is -16.1% (active) in test [1]; 13.1% in [2]; 9.28% (active) in [3]; 34.2% in [4]; 14.5% in [5]; 14.8% in [6]. Further, the growth in test [7] was 5.54% (active); in [8], 36.9%; in [9], 58.6%; in [10], 3.18% (active).

With `CC(=O)Cc1nsc(NC(=O)c2cc(-c3cc(Cl)cc(Cl)c3)oc2C)n1`, the growth in test [1] is 98.3%; in test [2], 93.5%; in [3], 97.8%; in test [4], 104%; in test [5], 104%; in test [6], 99.2%. Moreover, the growth is 102% in [7], 106% in test [8], 102% in [9] and 103% in [10].

As for `CC(C)N1CN2C(=S)NC3C2N(C1)C(=S)N3C` (stereo not given), the growth was 88.6% in [1]; 91.7% in test [2]; 102% in test [3]; 107% in test [4]; 117% in [5]; 109% in [6]. Besides, the growth in test [7] was 103%; in test [8], 103%; in [9] it was 95.6%; in test [10] it was 106%.

Turning to `Cn1cc(-c2nonc2-c2c[nH]c3ccc(Br)cc23)c2cc(Br)ccc21`, the growth was 20.5% in test [1]; 41.3% in test [2]; 34% in test [3]; 37.6% in [4]; -2.18% (active) in test [5]; 53.7% in test [6]. The growth is 59% in test [7], 33.6% in [8], 31.6% in [9] and 36.6% in test [10].
